Data on 67 compounds can be found in ChEMBL document CHEMBL4513216, “Probing the Open Global Health Chemical Diversity Library for Multistage-Active Starting Points for Next-Generation Antimalarials” (ACS Infect Dis, 2020).

In all, about 68,000 compounds went through this assay and about 2,700 (4%) showed an effect of 50% or more. Only a selection was taken, and strong results are over-represented in it overall.

This experiment concerns Plasmodium berghei. The experiment is described as follows: Screen against P. berghei liver stage (PbLuc), transformed with Luciferase, at 2uM. The class given is functional, HepG2. The settings on record: tested at 2 uM.
Take `COc1cccc([C@@H]2CN(C(=O)c3ccc(C)cc3O)C[C@H]2C(=O)O)c1`: the INHIBITION is given as 10.1%. Regarding `O=C(NCc1c(F)cccc1Cl)c1cc(CN2CCCC(O)C2)on1` (configuration not stated), the INHIBITION is on record as 52.51%. In the case of `CN1CCC(N(C)C[C@H]2CC[C@@H](Cc3cccc(O)c3)O2)CC1` it was -66.38%; in that of `Cc1cc(C(=O)N2CCc3nc(N4CCCC4)nc(C)c3CC2)c(C)o1`, 22.96%. In the case of `O=c1c2sccc2nc2n1CCN(Cc1cccs1)CC2` it was 15.58%. With `CO[C@@H]1CC[C@H]2[C@H]1OCCN2Cc1ccc(F)cc1` the figure was 19.53%; with `Cc1nnc(CN(C)CCOc2cccc(Cl)c2)o1`, 70.83%; with `CC(C)CCS(=O)(=O)N1CCCC(c2nncn2C(C)C)C1` (configuration not stated), -108.93%. With `CC(C)=CCN1C[C@@H]2CC[C@H]1CN(Cc1coc(C)n1)C2`, the INHIBITION is given as -60.75%. With `CNC(=O)CS(=O)(=O)C1CCN(S(=O)(=O)c2cccc(Cl)c2C)CC1` the figure was -52.21%. In the case of `COCCO[C@H]1CCN(C(=O)c2ccno2)[C@H]1Cc1cnn(C)c1` it was 1.02%; in that of `O=C1CCC(C(=O)N(Cc2ccsc2)CC2CCCO2)=NN1` (configuration not stated), 50.59%.

For `Cc1cc(N2Cc3cnn(CCO)c3C2)nc(-c2ccccc2)n1`, the INHIBITION is listed as 67.53%.

Take `CN1CCN(Cc2cn3c(n2)CN(Cc2cccnc2)CC3)CC1`: the INHIBITION is reported as -59.73%. With `CCCC1(CO)CCCN(C(=O)CNC(N)=O)C1` (configuration not stated) the figure was 3.49%; with `CC(=O)N1CCCN(C(=O)NCCNc2cnccn2)CC1`, 64.71%. In the case of `O=C(c1ccc2[nH]nnc2c1)N1CCC(Nc2cccnn2)CC1` it was -23.42%; in that of `Cc1nc(CN(C)C2CCN(CC3CCC3)C2)no1` (configuration not stated), 15.28%; in that of `CCCS(=O)(=O)N1CCC2(CC1)CN(c1ccccn1)CCO2`, 72.41%. With `CC(NCC1CCN(CCO)CC1)c1ccc(OC(F)(F)F)cc1` (configuration not stated) the figure was 47.68%. Take `Cc1cc(NC(=O)N(CCC#N)CCCN(C)C)ccc1F`: the INHIBITION is given as -11.32%.

In the case of `Cc1nnsc1CN1C[C@@H]2CC[C@H]1CN(Cc1ccccn1)C2`, the INHIBITION was -17.17%. Consider `COC(=O)c1cccc2nc([C@H]3CCN(C4CCN(C)CC4)C3)oc12`, for which the INHIBITION is listed as 21.06%. In the case of `COc1ccc(Cc2noc(-c3ccc(NC(C)CO)nc3)n2)cc1` (configuration not stated) it was 43.44%; in that of `O=C(c1ccco1)N1CCCC2(CCN(c3nncs3)C2)C1` (configuration not stated), -56.25%. With `Cc1[nH]ccc1C(=O)N1CCC2(CC1)c1nc[nH]c1CCN2S(C)(=O)=O`, the INHIBITION was 0.31%. With `CCCn1nccc1NC(=O)CN1CCc2c(nc(C3CC3)n2C)C1` the figure was 49.6%; with `CCn1cnnc1CNC(=O)N1CCC(C(=O)NC)CC1`, -29.11%; with `O=S(=O)(Cc1ccccc1)c1nnc(N2CCOCC2)s1`, 52.08%. With `O=C(CCC(F)(F)F)N1CCCC(c2ncc[nH]2)C1` (configuration not stated) the figure was -1.64%; with `COC(=O)c1cc(C2CC2)nc2c(C#N)cnn12`, 11.95%; with `CC(C)c1nc(C2CCCN2Cc2ccon2)no1` (configuration not stated), 56.02%. Regarding `CC(C)NC(=O)N1C[C@@H]2C[C@H](C(=O)N3CCCC3)[C@H](C1)O2`, the INHIBITION is -17.24%. In the case of `COc1ccc(CNC(=O)NC2CCN(CC3CCCC3)CC2)cn1` it was -17.01%; in that of `CN(Cc1noc(C2CC2)n1)C1CCN(Cc2nc(C3CC3)no2)C1` (configuration not stated), 27.89%; in that of `Cc1cccc(C2(CNC(C)c3nnc(C)o3)CCCC2)c1` (configuration not stated), 38.96%.

`COc1cc(C(=O)O)cc(I)c1OCC(=O)NCCc1ccccc1`: the INHIBITION is reported as 56.69%. With `CC(C)C(=O)NCC(=O)N(C)C1CCCN(CCc2ccccc2)C1` (configuration not stated) the figure was 15.44%; with `Cn1cc(C[C@H]2[C@@H](OCC3CC3)CCN2C(=O)c2ccc[nH]2)cn1`, -1.33%. With `C=c1ccoc1=C1NN=C(CNCC2CCCN2c2cccnn2)O1` (configuration not stated), the INHIBITION is reported as -10.6%. With `COCC1CC2(CCN(Cc3ccc(OC)cc3)CC2)CN1C(C)C` (configuration not stated) the figure was 2.07%; with `Cc1ccoc1C(=O)N1CC[C@H]2C[C@H](c3nnc(C4CC4)o3)O[C@@H]2C1`, -11.79%. In the case of `CC(CNC(=O)N1CCC(CO)CC1)Cc1cccs1` (configuration not stated) it was 21.24%; in that of `CC(N)C(=O)N1CCC(Oc2cccc(C(F)(F)F)c2)CC1` (configuration not stated), 48.21%; in that of `COc1ccc2c(c1)OCC(CNC1CCc3ncnn3C1)=C2` (configuration not stated), -34.12%. With `Fc1ccc(N2CCCN(c3ccc(Cn4ccnc4)cn3)CC2)cc1`, the INHIBITION was found to be 54.49%.

Regarding `O=C1O[C@@H]2CN(C3CCOCC3)C[C@@H]2N1CCc1cccc(Cl)c1`, the INHIBITION is recorded as 19.46%. With `Cc1cnn(CC2CCCN2C(=O)c2sccc2C#N)c1` (configuration not stated) the figure was 16.25%.

In the case of `CNC(=O)COc1ccc(CNCc2c(C)nn(C)c2N(C)C)cc1`, the INHIBITION is -5.7%. In the case of `CCc1nc(CC(=O)N2CCC(C(=O)N3CCCC3)CC2)cs1`, the INHIBITION is reported as -30.23%.

For `CCN(CC)[C@@H]1CN(S(=O)(=O)c2cn(C)cn2)[C@@H]2CCCO[C@H]12`, the INHIBITION was 20.21%.

Consider `N#Cc1c(Cl)nsc1N1CCN(CC2CCCCC2)CC1`, for which the INHIBITION is given as 29.89%.

For `c1cnc(N2C[C@H]3CCN(CC4CC4)C[C@H]3C2)cn1`, the INHIBITION is 11.56%. In the case of `Cn1cc(CN2CCO[C@H]3CN(Cc4ccco4)C[C@H]32)cn1` it was 10.53%; in that of `CNS(=O)(=O)CCCN1CCCCCC1c1ccc(C)o1` (configuration not stated), 60.13%. In the case of `O=C(c1c[nH]c2ccccc2c1=O)N1CCSCC1` it was 40.47%. In the case of `Cc1cc(CN2CCc3nn(C)c(=O)cc3C2)on1` it was -2.31%; in that of `O=C1N(Cc2ccccn2)C[C@H]2CN(C3CCC3)CCN12`, 52.36%. As for `O=C(c1cc(F)cc(F)c1)N1C[C@H]2CNC[C@H]2C1`, the INHIBITION was determined as 51.81%. In the case of `CCN1CCOC(CNCc2ccc(C)s2)C1` (configuration not stated) it was -19.02%. In the case of `CCn1cc(-c2cc(C(F)F)n3nc(CCC(=O)O)nc3n2)cn1` it was 61.61%.

`COCC(=O)N1CCCC(C(=O)N(C)CCn2ccnc2C)C1` (configuration not stated): the INHIBITION is listed as 46.04%. With `Cc1ccc(CN2CC3(CCN(S(=O)(=O)c4ccccc4)C3)C2)o1` the figure was 31.5%; with `COCC(=O)NCCn1ccc2c(OC)cccc21`, 50.32%; with `COc1cccc(Cn2cc(N3C(=O)[C@H]4CCCC[C@H]4C3=O)cn2)c1`, -3.8%. As to `CC(C)c1cc(=O)[nH]c(-n2nc(C3CC3)cc2N)n1`, the INHIBITION is reported as 16.98%. As to `COc1cc(N2CC[C@@H](O)[C@@H]2Cc2ccccc2)ncn1`, the INHIBITION was -30.57%.
